# Positions count from the first letter of the chain named.
# How the values were obtained:
# Assay in all cases: PBM; 200 nM protein, PBS
# Details in all cases: dsDNA, one strand shown
# ALX4 [1] = molecular target: ALX4 (Homo sapiens, UniProt Q9H161 200-286)
# PAX4 [2] = molecular target: T1, PAX4 (Homo sapiens, UniProt O43316 9-242, R200K)
# T1 sequence: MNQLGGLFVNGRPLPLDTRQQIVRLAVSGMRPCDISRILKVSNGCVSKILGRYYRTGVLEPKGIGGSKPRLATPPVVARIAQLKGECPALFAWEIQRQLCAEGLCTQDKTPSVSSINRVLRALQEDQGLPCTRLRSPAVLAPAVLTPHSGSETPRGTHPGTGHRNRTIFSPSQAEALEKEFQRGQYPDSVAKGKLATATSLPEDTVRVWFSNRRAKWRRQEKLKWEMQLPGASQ
# PAX4 [3] = molecular target: T2, PAX4 (Homo sapiens, UniProt O43316 9-242)
# T2 sequence: T1 sequence with K192R
# ALX4 [4] = molecular target: ALX4 (Homo sapiens, UniProt Q9H161 200-286, Q225E)
# NKX2-6 [5] = molecular target: T3, NKX2-6 (Homo sapiens, UniProt A6NCS4 118-204)
# T3 sequence: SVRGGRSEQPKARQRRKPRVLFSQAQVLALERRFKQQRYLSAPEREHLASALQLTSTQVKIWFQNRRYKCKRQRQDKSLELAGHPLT
# PAX4 [6] = molecular target: T4, PAX4 (Homo sapiens, UniProt O43316 9-242, R200Q)
# T4 sequence: T1 sequence with K192Q
# PAX4 [7] = molecular target: T5, PAX4 (Homo sapiens, UniProt O43316 9-242, F177V)
# T5 sequence: T1 sequence with F169V, K192R
# PAX4 [8] = molecular target: T6, PAX4 (Homo sapiens, UniProt O43316 9-242, F177Y)
# T6 sequence: T1 sequence with F169Y, K192R
# NKX2-6 [9] = molecular target: T7, NKX2-6 (Homo sapiens, UniProt A6NCS4 118-204, F151L)
# T7 sequence: T3 sequence with F34L
# PAX4 [10] = molecular target: T8, PAX4 (Homo sapiens, UniProt O43316 9-242, R227W)
# T8 sequence: T1 sequence with K192R, R219W
# PRRX1 [11] = molecular target: PRRX1 (Homo sapiens, UniProt P54821 80-166, F113S)
# MSX2 [12] = molecular target: MSX2 (Homo sapiens, UniProt P35548 130-214, R199I)
# MSX2 [13] = molecular target: MSX2 (Homo sapiens, UniProt P35548 130-214)
# MSX2 [14] = molecular target: MSX2 (Homo sapiens, UniProt P35548 130-214, F161Y)
# PRRX1 [15] = molecular target: PRRX1 (Homo sapiens, UniProt P54821 80-166)
# HOXC10 = HOXC10 (Homo sapiens, UniProt Q9NYD6 254-340)
# VAX1 [16] = molecular target: VAX1 (Homo sapiens, UniProt Q5SQQ9 86-172)
# VAX1 [17] = molecular target: VAX1 (Homo sapiens, UniProt Q5SQQ9 86-172, T142I)
# NKX3-2 [18] = molecular target: NKX3-2 (Homo sapiens, UniProt P78367 192-278, P234S)
# NKX3-2 [19] = molecular target: NKX3-2 (Homo sapiens, UniProt P78367 192-278)
# NKX3-2 (Homo sapiens, UniProt P78367 192-278), sequence (P78367 192-278): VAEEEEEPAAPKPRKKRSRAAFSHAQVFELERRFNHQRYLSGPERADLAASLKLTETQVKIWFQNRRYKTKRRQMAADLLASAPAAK
# ALX4 (Homo sapiens, UniProt Q9H161 200-286, Q225E), sequence (Q9H161 200-286 Q225E): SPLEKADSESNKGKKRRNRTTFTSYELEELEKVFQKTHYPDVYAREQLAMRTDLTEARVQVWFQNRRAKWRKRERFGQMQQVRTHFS
# ALX4 (Homo sapiens, UniProt Q9H161 200-286), sequence (Q9H161 200-286): as the sequence (Q9H161 200-286 Q225E) above, with E26Q counted along it
# HOXC10, sequence (Q9NYD6 254-340): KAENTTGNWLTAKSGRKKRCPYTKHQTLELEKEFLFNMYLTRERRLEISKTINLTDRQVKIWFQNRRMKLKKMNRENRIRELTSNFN
# PRRX1 (Homo sapiens, UniProt P54821 80-166, F113S), sequence (P54821 80-166 F113S): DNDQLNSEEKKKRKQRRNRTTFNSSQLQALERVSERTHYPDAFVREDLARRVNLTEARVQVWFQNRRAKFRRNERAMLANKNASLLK
# PRRX1 (Homo sapiens, UniProt P54821 80-166), sequence (P54821 80-166): as the sequence (P54821 80-166 F113S) above, with S34F counted along it
# VAX1 (Homo sapiens, UniProt Q5SQQ9 86-172, T142I), sequence (Q5SQQ9 86-172 T142I): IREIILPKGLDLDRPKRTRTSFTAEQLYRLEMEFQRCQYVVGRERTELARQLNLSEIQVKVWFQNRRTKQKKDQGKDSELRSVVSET
# MSX2 (Homo sapiens, UniProt P35548 130-214), sequence (P35548 130-214): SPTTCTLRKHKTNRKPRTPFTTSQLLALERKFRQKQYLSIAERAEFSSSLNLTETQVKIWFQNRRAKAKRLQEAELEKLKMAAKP
# MSX2 (Homo sapiens, UniProt P35548 130-214, R199I), sequence (P35548 130-214 R199I): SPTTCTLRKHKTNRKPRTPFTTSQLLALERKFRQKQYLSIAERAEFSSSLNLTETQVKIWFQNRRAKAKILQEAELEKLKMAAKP
# NKX3-2 (Homo sapiens, UniProt P78367 192-278, P234S), sequence (P78367 192-278 P234S): as the sequence (P78367 192-278) above, with P43S counted along it
# MSX2 (Homo sapiens, UniProt P35548 130-214, F161Y), sequence (P35548 130-214 F161Y): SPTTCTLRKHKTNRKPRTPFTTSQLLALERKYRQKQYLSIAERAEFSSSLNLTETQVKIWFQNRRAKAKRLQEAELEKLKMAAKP
# VAX1 (Homo sapiens, UniProt Q5SQQ9 86-172), sequence (Q5SQQ9 86-172): as the sequence (Q5SQQ9 86-172 T142I) above, with I57T counted along it
sequence,measurement,setting,value
ATATAGTC,binding signal,ALX4 [1],"8.99 upbm affinity estimate (log intensity, higher = more binding, comparable within an allelic series)"
CGAAGGCC,binding signal,ALX4 [1],"8.29 upbm affinity estimate (log intensity, higher = more binding, comparable within an allelic series)"
same,binding signal,PAX4 [2],"9.2 upbm affinity estimate (log intensity, higher = more binding, comparable within an allelic series)"
same,binding signal,PAX4 [3],"9.31 upbm affinity estimate (log intensity, higher = more binding, comparable within an allelic series)"
same,binding signal,ALX4 [4],"8.19 upbm affinity estimate (log intensity, higher = more binding, comparable within an allelic series)"
same,binding signal,NKX2-6 [5],"9.35 upbm affinity estimate (log intensity, higher = more binding, comparable within an allelic series)"
same,binding signal,PAX4 [6],"9.3 upbm affinity estimate (log intensity, higher = more binding, comparable within an allelic series)"
same,binding signal,PAX4 [7],"9.19 upbm affinity estimate (log intensity, higher = more binding, comparable within an allelic series)"
same,binding signal,PAX4 [8],"9.09 upbm affinity estimate (log intensity, higher = more binding, comparable within an allelic series)"
same,binding signal,NKX2-6 [9],"9.28 upbm affinity estimate (log intensity, higher = more binding, comparable within an allelic series)"
same,binding signal,PAX4 [10],"9.29 upbm affinity estimate (log intensity, higher = more binding, comparable within an allelic series)"
AGGGCACC,binding signal,ALX4 [1],"7.93 upbm affinity estimate (log intensity, higher = more binding, comparable within an allelic series)"
same,binding signal,PRRX1 [11],"9.03 upbm affinity estimate (log intensity, higher = more binding, comparable within an allelic series)"
same,binding signal,ALX4 [4],"8.09 upbm affinity estimate (log intensity, higher = more binding, comparable within an allelic series)"
same,binding signal,MSX2 [12],"9.47 upbm affinity estimate (log intensity, higher = more binding, comparable within an allelic series)"
same,binding signal,MSX2 [13],"9.48 upbm affinity estimate (log intensity, higher = more binding, comparable within an allelic series)"
same,binding signal,MSX2 [14],"9.58 upbm affinity estimate (log intensity, higher = more binding, comparable within an allelic series)"
same,binding signal,PRRX1 [15],"9.28 upbm affinity estimate (log intensity, higher = more binding, comparable within an allelic series)"
TGATGGCA,binding signal,HOXC10,"10.7 upbm affinity estimate (log intensity, higher = more binding, comparable within an allelic series)"
same,binding signal,VAX1 [16],"9.08 upbm affinity estimate (log intensity, higher = more binding, comparable within an allelic series)"
same,binding signal,VAX1 [17],"8.72 upbm affinity estimate (log intensity, higher = more binding, comparable within an allelic series)"
CAACATTA,binding signal,ALX4 [1],"10.5 upbm affinity estimate (log intensity, higher = more binding, comparable within an allelic series)"
ATCTAAAC,binding signal,ALX4 [1],"9.7 upbm affinity estimate (log intensity, higher = more binding, comparable within an allelic series)"
GAGCACCC,binding signal,ALX4 [1],"7.99 upbm affinity estimate (log intensity, higher = more binding, comparable within an allelic series)"
same,binding signal,PRRX1 [11],"9.2 upbm affinity estimate (log intensity, higher = more binding, comparable within an allelic series)"
same,binding signal,ALX4 [4],"8.37 upbm affinity estimate (log intensity, higher = more binding, comparable within an allelic series)"
same,binding signal,PRRX1 [15],"9.01 upbm affinity estimate (log intensity, higher = more binding, comparable within an allelic series)"
ATGTCTTA,binding signal,ALX4 [1],"9.38 upbm affinity estimate (log intensity, higher = more binding, comparable within an allelic series)"
ACATTACC,binding signal,ALX4 [1],"10.7 upbm affinity estimate (log intensity, higher = more binding, comparable within an allelic series)"
AAGTACCG,binding signal,HOXC10,"11 upbm affinity estimate (log intensity, higher = more binding, comparable within an allelic series)"
same,binding signal,NKX3-2 [18],"12.4 upbm affinity estimate (log intensity, higher = more binding, comparable within an allelic series)"
same,binding signal,NKX3-2 [19],"12.5 upbm affinity estimate (log intensity, higher = more binding, comparable within an allelic series)"
CAGTCGCC,binding signal,ALX4 [1],"8.23 upbm affinity estimate (log intensity, higher = more binding, comparable within an allelic series)"
same,binding signal,ALX4 [4],"8.19 upbm affinity estimate (log intensity, higher = more binding, comparable within an allelic series)"
GGCATGCC,binding signal,ALX4 [1],"8.37 upbm affinity estimate (log intensity, higher = more binding, comparable within an allelic series)"
same,binding signal,ALX4 [4],"8.31 upbm affinity estimate (log intensity, higher = more binding, comparable within an allelic series)"
CTATAATA,binding signal,ALX4 [1],"11.6 upbm affinity estimate (log intensity, higher = more binding, comparable within an allelic series)"
same,binding signal,ALX4 [4],"10.8 upbm affinity estimate (log intensity, higher = more binding, comparable within an allelic series)"

# From article PMC11006913
